In PubChem BioAssay (NCATS):
“And” between values parts separate entries of the source, which are not always exact repeats. Equal entries are not always repeated. Results filed as inconclusive are left out. A number with no mark means an inactive call. The source made the active and inactive calls. Calls come from the whole dose curve; as a rule, active = well fitted curve in the direction sought with a large enough effect; inconclusive = small, poorly fitted or top-dose-only effect, or another doubt; inactive = no such curve, though single readings can be large; an effect the other way counts as inactive or inconclusive.

Experiments:
[1] = Viability qHTS for spleen associated tyrosine kinase inhibitor (SYKi) drug resistant MV4-11 cells (AID 1963824); note: nearly all actives have a fitted effect of over 35% in size
Method in brief: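 SYK-inhibitor-resistant MV4-11 AML cells were seeded at 500 per well onto compound and cultured 72 hours (37 °C, 5% CO2). CellTiter-Glo was then added, and after 10 min at room temperature, luminescence gave viability.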

[2] = Quantitative highthroughput screen to assess conditional lethalithy of P12 Ichikawa cells grown in Human Plasma-Like Medium with dialyzed fetal bovine serum (HPLM+ds) (AID 1963879); conditions: Potency: viability; note: nearly all actives have a fitted effect of over 35% in size; for Viability: series mostly up to about 46 µM
Method in brief: (§1)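 Each medium arm—HPLM with 10% dialyzed FBS, or RPMI1640 with 5 mM glucose and 10% untreated or dialyzed FBS—was screened against an 11-point, 3-fold compound titration for 48 h at 37 °C, with CellTiter-Glo luminescence as endpoint.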

[3] = Quantitative highthroughput screen to assess conditional lethalithy of P12 Ichikawa cells grown in RPMI1640 with dialyzed fetal bovine serum (RPMI+ds) (AID 1963880); conditions: Potency: P12-Ichikawa viability; note: nearly all actives have a fitted effect of over 35% in size;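 for Viability: 100% = DMSO wells and 0% = empty wells on each plate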
Method in brief: as §1

[4] = Quantitative highthroughput screen to assess conditional lethalithy of P12 Ichikawa cells grown in RPMI1640 with untreated serum (RPMI+s) (AID 1963881); conditions: Potency: viability; note: nearly all actives have a fitted effect of over 35% in size;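 for Viability: series mostly up to about 46 µM; 100% = DMSO wells and 0% = empty wells without cells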
Method in brief: as §1

[5] = Quantitative highthroughput screen to assess conditional lethalithy of SEM cells grown in Human Plasma-Like Medium with dialyzed fetal bovine serum (HPLM+ds) (AID 1963882); note: nearly all actives have a fitted effect of over 35% in size; for Viability: series mostly up to about 46 µM
Method in brief: as §1

[6] = Quantitative highthroughput screen to assess conditional lethalithy of SEM cells grown in RPMI1640 with unreated serum (RPMI+s) (AID 1963883); note: nearly all actives have a fitted effect of over 35% in size;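 for Viability: 100% = DMSO wells and 0% = empty wells without cells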
Method in brief: as §1

[7] = Quantitative highthroughput screen to assess conditional lethalithy of SEM cells grown in RPMI1640 with dialyzed fetal bovine serum (RPMI+ds) (AID 1963884); note: nearly all actives have a fitted effect of over 35% in size;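 for Viability: series mostly up to about 46 µM; 100% = DMSO control wells and 0% = empty wells without cells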
Method in brief: as §1

[8] = Cellular viability qHTS for adrenocortical cancer (ACC) cell line SW-13 (AID 1963989); conditions: SW-13 ACC cells viability, CellTiter-Glo, 48 h; activity (max response): stronger effect = lower value; note: nearly all actives have a fitted effect of over 65% in size;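 for activity (max response): cells grown in serum-free medium with ITS supplement; % is set by controls: 0 for no effect and ±100 for the full control effect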
Method in brief: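 SW-13 cells in ITS-supplemented serum-free DMEM were plated overnight, then exposed for 48 h at 37C to compound titrations (up to 46 uM final). Viability was read by CellTiter-Glo luminescence; four-parameter logistic fits gave IC50 and efficacy.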

[9] = Cellular viability qHTS for adrenocortical cancer (ACC) cell line NCI-H295R (AID 1963990); note: nearly all actives have a fitted effect of over 60% in size
Method in brief: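 Luminescent ATP read-out (CellTiter-Glo, 20 min RT) after 48 h drug exposure of NCI-H295R cells; a titration up to 46 uM final. Data normalized to doxorubicin (100% inhibition) and DMSO (0%); 4-parameter fit gives IC50, max response.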

[10] = Quantitative highthroughput screen to assess conditional lethalithy of NOMO1 cells grown in RPMI1640 with dialyzed fetal bovine serum (RPMI+ds) (AID 1963877); note: nearly all actives have a fitted effect of over 30% in size
Method in brief: as §1

[11] = Quantitative highthroughput screen to assess conditional lethalithy of NOMO1 cells grown in Human Plasma-Like Medium with dialyzed fetal bovine serum (HPLM+ds) (AID 1963878); note: nearly all actives have a fitted effect of over 35% in size;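 for Viability: 100% = DMSO wells and 0% = empty wells on each plate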
Method in brief: as §1
Potency is the fitted concentration of half-maximal effect.

Row | Compound | Potency [1] | Potency [2] | Potency [3] | Potency [4] | Potency [5] | Potency [6] | Potency [7] | activity (max response) [8] [%] | Potency [9] | Potency [10] | Potency [8] | Potency [11]
1 | CCCCCCCCCCCC(CC1OC(=O)C1CCCCCC)OC(=O)C(CC(C)C)NC=O (stereo not drawn) | 3.72 µM (active) | 20.9 µM (active) | 23.5 µM (active) | 20.9 µM (active) | 18.7 µM (active) | 5.9 µM (active) | 11.8 µM (active) | 11.6 | inactive | – | – | –
2 | O=C(Nc1ncc(-c2cc(C(F)F)nn2-c2c(Cl)cccc2Cl)s1)C1CC1 | 0.372 µM (active) | 0.935 µM (active) | 1.18 µM (active) | 0.935 µM (active) | 1.32 µM (active) | 1.18 µM (active) | 1.32 µM (active) | – | – | – | – | –
3 | CN(C)CC[C@H](CSc1ccccc1)Nc1ccc(S(=O)(=O)NC(=O)c2ccc(N3CCN(Cc4ccccc4-c4ccc(Cl)cc4)CC3)cc2)cc1[N+](=O)[O-] | 0.0332 µM (active) | 1.48 µM (active) | 2.35 µM (active) | 2.64 µM (active) | 0.059 µM (active) | 0.0935 µM (active) | 0.0469 µM (active) | – | 22.4 µM (active) | – | – | –
4 | Cc1cc(-c2ccc(CC(=O)Nc3ccc(-c4cccnc4)cc3)cc2)ccn1 | 11.8 µM (active) | 6.62 µM (active) | 10.5 µM (active) | 16.6 µM (active) | 6.62 µM (active) | 10.5 µM (active) | 8.33 µM (active) | -19.6 | inactive | – | – | –
5 | CN(C)CCN1C(=O)c2cccc3cc(N)cc(c23)C1=O | 3.72 µM (active) | – | 18.7 µM (active) | 16.6 µM (active) | 5.9 µM (active) | 5.26 µM (active) | – | – | 22.4 µM (active) | 18.7 µM (active) | 22.4 µM (active) | –
6 | O=C(Nc1cccnc1)N1CCC(Cc2cccc(Oc3ccc(C(F)(F)F)cn3)c2)CC1 | 4.61 µM (active) and 3.72 µM (active) | 8.33 µM (active) | 4.18 µM (active) | 3.72 µM (active) | – | – | – | – | 17.8 µM (active) | – | 15.8 µM (active) | 8.33 µM (active)
7 | Cn1cnc(-c2cc3nccc(Oc4ccc(NC(=S)NC(=O)Cc5ccccc5)cc4F)c3s2)c1 | 36.6 nM (active) and 166 nM (active) | 23.5 µM (active) | – | 18.7 µM (active) | 0.59 µM (active) | 1.18 µM (active) | 0.0662 µM (active) | – | 14.1 µM (active) | – | 22.4 µM (active) | –
8 | Clc1ccc(C(Cn2ccnc2)OCc2ccc(Sc3ccccc3)cc2)c(Cl)c1 (stereo not drawn) | 6.61 µM (active) | – | – | – | inactive | – | inactive | – | – | – | 31.6 µM (active) | inactive
9 | CCCCCCCCCCCCCCCC(=O)O[C@H]1[C@@H](O)[C@@H](O)[C@@H]([C@H](NC(=O)[C@@H]2C[C@@H](CCC)CN2C)[C@H](C)Cl)O[C@@H]1SC | 23.5 µM (active) | inactive | inactive | inactive | – | inactive | – | 13.6 | inactive | – | – | –
10 | OC[C@H]1OC(O)C[C@@H](O)[C@H]1O (stereo partly drawn) | inactive | inactive | inactive | inactive | inactive | inactive | inactive | 7.09 | inactive | – | – | –
11 | O=C(O)C1(Cc2cccc(Nc3nccs3)n2)CCC(Oc2cccc(Cl)c2F)CC1 (stereo not drawn) | 461 nM (active) and 468 nM (active) | 2.35 µM (active) | – | 2.64 µM (active) | 2.96 µM (active) | 3.32 µM (active) | – | – | – | – | – | –
12 | O=C1c2c(O)ccc(O)c2C(=O)c2c(NCCNCCO)ccc(NCCNCCO)c21 | 59.6 nM (active) and 20.9 nM (active) | 0.296 µM (active) | 0.332 µM (active) | 0.264 µM (active) | 0.332 µM (active) | 0.235 µM (active) | 0.332 µM (active) | – | – | – | 1.16 µM (active) and 2.51 µM (active) | –
13 | CCN1CCN(Cc2ccc(-c3cc4c(N[C@H](C)c5ccccc5)ncnc4[nH]3)cc2)CC1 | 1.86 µM (active) | – | – | – | – | 14.8 µM (active) | 18.7 µM (active) | – | 31.6 µM (active) | – | 4.47 µM (active) | 20.9 µM (active)
14 | O=C(NCc1ccncc1)C12C[C@H]3C[C@@H](C1)CC(c1ccc(Cl)cc1)(C3)C2 | 11.8 µM (active) | 11.8 µM (active) | – | 20.9 µM (active) | 14.8 µM (active) | 7.43 µM (active) | 13.2 µM (active) | – | inactive | – | – | 18.7 µM (active)
15 | CN(C)C(=O)C(CCN1CCC(O)(c2ccc(Cl)cc2)CC1)(c1ccccc1)c1ccccc1 | 15 µM (active) and 10.5 µM (active) | – | – | – | – | – | – | – | 1.84 µM (active) and 28.2 µM (active) | 20.9 µM (active) | 5.17 µM (active) | –
